# Screening results deposited in PubChem BioAssay by National Center for Advancing Translational Sciences (NCATS).
# Rows were chosen to be rich in hits. Some 2.6% of all compounds tested hit in one or more screens of this group.
# Cruzain noTriton – inhibitors of Trypanosoma cruzi cruzain without detergent; P25779; purified cruzain, Z-FR-AMC fluorescence, no detergent; Potency, µM, without a hit: max response, negative = inhibition, actives largely listed as inhibitors; hit rate 2.3% among 200,000; AID 1476;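 also: plate controls were enzyme without inhibitor for no effect and buffer without enzyme for full effect; nearly all actives have a fitted effect of over 40% in size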
# Target sequence (P25779 123-467 limits assumed): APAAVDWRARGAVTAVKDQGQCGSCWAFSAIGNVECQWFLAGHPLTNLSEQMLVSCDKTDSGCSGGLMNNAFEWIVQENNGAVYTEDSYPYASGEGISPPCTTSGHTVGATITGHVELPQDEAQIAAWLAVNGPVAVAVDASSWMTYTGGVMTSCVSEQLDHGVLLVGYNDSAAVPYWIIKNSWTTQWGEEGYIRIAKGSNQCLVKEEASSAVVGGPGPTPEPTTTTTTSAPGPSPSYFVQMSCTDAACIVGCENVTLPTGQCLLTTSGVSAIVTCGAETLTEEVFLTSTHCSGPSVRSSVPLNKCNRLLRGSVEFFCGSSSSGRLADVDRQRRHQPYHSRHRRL
#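 Detergent-free condition (0.00005% Triton X-100) in acetate buffer pH 5.5 with DTT. 1.5 nM enzyme and compound were pre-mixed 15 min, then 2 uM Z-FR-AMC substrate added; reaction progress from fluorescence change between first and third reads (60 s).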
# Cruzain Triton – inhibitors of Trypanosoma cruzi cruzain with detergent. hit rate 0.43% among 200,000. P25779. Potency, µM, for the others: max response, negative = inhibition, most hits filed as inhibitors. purified cruzain, Z-FR-AMC fluorescence, 0.01% Triton. AID 1478;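 also: plate controls were neutral wells for no effect and buffer without enzyme for full effect; nearly all actives have a fitted effect of over 40% in size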
#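 Steps: dispense cruzain (1.5 nM final) in acetate buffer pH 5.5 with DTT and 0.01% Triton X-100; pin-transfer compounds; incubate 15 min RT; add Z-FR-AMC (2 uM final); read fluorescence every 30 s, using the 60 s intensity change.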
# * marks the source's active call; other numbers are inactive results; ? = inconclusive. Calls follow the shape of the dose curve; as a rule, active = well fitted curve in the direction sought with a large enough effect; inconclusive = small, poorly fitted or top-dose-only effect, or another doubt; inactive = no such curve, though single readings can be large; an effect the other way counts as inactive or inconclusive. Potency is read from the fitted curve at half-maximal effect.
SMILES,Cruzain noTriton,Cruzain Triton
COc1cccc(OCc2nc3ccccc3n2CCOc2ccccc2)c1,-6%,-6%
CCN(CC)c1nc2c(S(=O)(=O)c3ccccc3)nnn2c2ccc(Cl)cc12,-16%,-6%
CC1=C(C(=O)Nc2ccccc2)C(c2ccco2)C(C#N)=C(SCC(=O)Nc2cccc(C)c2C)N1 (stereo not drawn),?,-8%
Cc1ccc(Cl)cc1N1CCN(C(=O)c2cn(C)c3ccc(S(=O)(=O)N4CCC(C)CC4)cc3c2=O)CC1,3%,-1%
CC(C)c1cnc2c(c1SCC(=O)NCc1ccccc1)c(=O)n(C)c(=O)n2C,-11%,2%
Cc1cccc(N=C2NC(=O)/C(=C\c3cccs3)S2)c1,32µM*,-7%
Cc1ccc(S(=O)(=O)NCc2nc(-c3cccc(C)c3)no2)cc1,2%,-9%
CCOc1ccc(C(=O)/C=C/c2cn(CC(O)CN3CCc4ccccc43)c3ccccc23)cc1 (stereo not drawn),6.3µM*,-3%
COc1ccc(Oc2ncc3nc(-c4ccccc4)c(=O)n(Cc4cccs4)c3n2)cc1,25µM*,-1%
O=C(Nc1ccccc1)Nc1nnc(SCc2ccc(Cl)cc2)s1,?,-1%
CC(C)OCCCn1c(=O)c2ccccc2n2c(-c3ccc(F)c(F)c3)nnc12,-6%,-3%
CCCCn1c(CCCNC(=O)c2cccc(C)c2)nc2ccccc21,-1%,1%
COc1cccc(-n2c(SCC(=O)c3ccccc3)nc3c([nH]c4ccccc43)c2=O)c1,2%,3%
CCS(=O)(=O)c1c(Nc2ccc(F)c(Cl)c2)sc(C(=O)c2ccccc2)c1N,-11%,-13%
Cc1ccc(NC(=O)COC(=O)CNC(=O)c2ccc(Br)cc2)c(C)c1,16µM*,14µM*
O=C1CC(SCc2nc3ccccc3[nH]2)C(=O)N1c1cccc(Cl)c1 (stereo not drawn),16µM*,-12%
O=C(CSc1nc(C2CC2)nc2ccccc12)N1c2ccccc2Sc2ccccc21,25µM*,-5%
Cc1ccc(S(=O)(=O)Nc2cc3c(cc2C)n(C)c(=O)c(=O)n3C)cc1,-5%,-3%
Cc1ccc(CNc2nc3ccccc3n3c(C)nnc23)cc1,-18%,-4%
CCCCOC(=O)Nc1nnc(-c2ccccc2OC)s1,16µM*,2%
CN1CCN(c2oc(/C=C/c3ccc(F)cc3)nc2C#N)CC1,25µM*,25µM*
O=C(N/N=C/c1cccc(OC2CSC2)c1)c1ccccc1O,10µM*,-1%
COc1ccccc1-n1c(SCC(=O)Nc2ccc(F)cc2)nc2c(c1=O)SCC2,-18%,-28%
Cc1ccc(/C=C2\SC(=S)N(Cc3ccccc3)C2=O)o1,?,-13%
COc1ccc(-c2cc(C(=O)Nc3cccc(C(C)=O)c3)no2)cc1,20µM*,0%
SMILES,Cruzain noTriton,Cruzain Triton
Cc1cc(N)c2ccccc2[n+]1CCCCCCCCCCCCCC[n+]1c(C)cc(N)c2ccccc21,20µM*,13µM*
CCN(CC)S(=O)(=O)c1cccc(C(=O)Nc2cc3oc4ccccc4c3cc2OC)c1,?,-5%
CCOC(=O)Nc1ccc(C)cc1C,1%,4%
CCCn1c2ccccc2c2nnc(SC(CC)C(=O)Nc3sc4c(c3C#N)CCCC4)nc21 (stereo not drawn),10µM*,0%
Cc1cccc(C(=O)Nc2ccc(C(=O)/C=C/c3cccnc3)cc2)c1,?,-13%
O=C(CSc1nc2cc(Cl)ccc2c(=O)n1Cc1ccco1)Nc1ccc(S(=O)(=O)N2CCOCC2)cc1,?,-5%
COc1ccc(-n2c(SCc3ccccc3)nc3c([nH]c4ccccc43)c2=O)cc1,0%,-1%
Cc1cccc(Cc2c(C)nc3nc(SCc4ccccc4F)nn3c2C)c1,?,-5%
COc1ccc(NC(=O)CCn2nc(-c3ccccc3OC)c3c(C)cc(C)nc32)cc1,?,-6%
Cc1ccnc(NC(=O)c2ccc(COc3ccc(Cl)cc3)o2)c1,1%,-6%
N#Cc1ccsc1NC(=O)CSc1ncn[nH]1,-5%,5%
CC1=NN(c2nc(-c3ccccc3)cs2)C(=O)C1,-18%,-10%
O=C(NCCC1=CCCCC1)c1ccc2c(=O)n3nc(Nc4ccccc4)sc3nc2c1,0%,1%
COc1cc(C(=O)Nc2ccc(-c3cc(C(F)(F)F)nn3-c3ccccc3)cc2)cc(OC)c1OC,?,-6%
O=C(CSc1nnc(-c2cccs2)o1)Nc1cccc(C(F)(F)F)c1,7%,-10%
CCOc1ccc2nc(N3CCCC(C(=O)Nc4cc(Cl)c(OC)cc4OC)C3)sc2c1 (stereo not drawn),-13%,2%
CCOC(=O)CC(=O)CSc1nc2c(c(-c3cccs3)c1C#N)CCC2,-6%,-8%
Cc1ccc2occ(CC(=O)Nc3ccc(S(=O)(=O)N4CCC(C)CC4)cc3)c2c1,?,-6%
COc1ccc(C(=O)Nc2ccc3nc(SCC(=O)N(C)c4ccccc4)sc3c2)cc1,3%,0%
CC1CC(C)CN(C(=O)COC(=O)CCc2nc3ccccc3c(=O)[nH]2)C1 (stereo not drawn),0%,0%
O=C(CCc1ccccc1)Nc1ccc(N2CCCCC2)cc1,12%,-3%
CC(C)c1ccc(CN(Cc2ccco2)c2cnc(S(C)(=O)=O)nc2C(=O)Nc2ccccc2)cc1,?,-4%
O=C1CSC(c2cn(-c3ccccc3)nc2-c2ccc3c(c2)OCCO3)N1CCN1CCOCC1 (stereo not drawn),?,-1%
O=C(N/N=C/c1ccccc1Br)c1ccc(CSc2cccc3cccnc23)cc1,10µM*,1%
Cc1cc(C(=O)NCC(=O)OCC(=O)N2CCCCCC2)ccc1[N+](=O)[O-],16µM*,14µM*
SMILES,Cruzain noTriton,Cruzain Triton
COc1ccc(S(=O)(=O)NCCc2csc3nc(-c4ccc(Cl)cc4)nn23)cc1C,-3%,-6%
CC1(C)OCC(CSC2=C(SCC3COC(C)(C)O3)C(=O)c3ncccc3C2=O)O1 (stereo not drawn),?,16µM*
CCOC(=O)c1c(NC(=S)Nc2ccccc2)sc2c1CC(C)(C)SC2,13µM*,-4%
CCC(=O)N1c2ccc(S(=O)(=O)NCc3ccc(F)cc3)cc2CC1C (stereo not drawn),2%,-5%
COc1ccc(/C=C/C(=O)Nc2ccc3nc(N4CCC(C)CC4)cc(C)c3c2)cc1OC,1%,2%
COc1ccc(/C=C/C(=O)Oc2ccc(/C=N\NC(=O)c3ccc(F)cc3)cc2)cc1,7.9µM*,0%
COCCNc1oc(/C=C/c2ccc(F)cc2)nc1C#N,20µM*,22µM*
O=c1c2ccccc2[nH]c(=S)n1CCc1ccccc1,?,2%
Cc1cc(-c2csc(NC(=O)c3cccc(S(=O)(=O)N(C)C)c3)n2)c(C)n1-c1ccccc1,7.9µM*,-5%
CC(=O)c1ccc(-c2ccc(-c3cc(=O)oc4c(C(C)C)ccc(C)c34)cc2)cc1,8.9µM*,-2%
CCc1ccc(NC(=O)c2cc(-c3ccc(OC)cc3)on2)cc1,13µM*,0%
CCOc1ccccc1NC(=O)COC(=O)C(CC(C)C)N1C(=O)C2CC=CCC2C1=O (stereo not drawn),8%,-26%
Cc1cc(C(=O)COC(=O)c2ccc(O)cc2)c(C)n1CC1COc2ccccc2O1 (stereo not drawn),25µM*,-4%
Oc1c(Cl)c(Cl)c(Cl)c(Cl)c1Cl (tested in a mixture with another compound),-1%,1%
O=C(NNC(=S)NC(=O)c1cccs1)c1ccc(NC(=O)c2ccccc2)cc1,20µM*,1%
